# PubChem BioAssay
# Values without a mark were called inactive. Entries that show only a call come without a potency. For some of these results: Potency and affinity values are given separately. Calls of active or inactive are those of the source. Unless noted, no rule for the calls is given here.
# What was measured:
# [1] = antimalarial activity against Dd2 strain (AID 2302;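 active = growth inhibition above 50% at the single 2 µM test dose, taken to imply half-maximal potency below 2 µM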); details: P. falciparum Dd2 in RBCs, LDH growth readout, 72 h; at 2 µM; hits give high values
# [2] = HepG2 cytotoxicity, primary screen, cytotoxicity control for P. falciparum antimalarial project, cell-based, ATP luminescence (AID 2303;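 active = inhibition above 50%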); details: HepG2 viability, 24-48 h, at 10 µM, hits give high values
# [3] = target: L-lactate dehydrogenase (Plasmodium falciparum (isolate CDC / Honduras)) (UniProt Q27743); experiment: PfLDH activity inhibition – cell lysate, 3D7 strain, counter-screen for P. falciparum growth inhibition project (AID 2304); details: P. falciparum 3D7 crude extract, LDH APAD/NBT absorbance; at 2 µM; hits give high values
# [4] = inhibition of 3D7 malaria parasite growth – strain 3D7 (AID 2306); details: P. falciparum 3D7 erythrocytic growth, LDH absorbance, 72 h; at 2 µM; hits give high values
# [5] = target: Calcium-dependent protein kinase 1 (Plasmodium falciparum (isolate 3D7)) (UniProt P62344); experiment: PfCDPK1 kinase inhibitors, biochemical, TCAMS library (AID 1159585; cut-off not given, nearly all actives have IC50 up to about 0.98 µM;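 also: inhibitors leave more ATP so luminescence rises with inhibition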); details: recombinant PfCDPK1, Kinase-Glo ATP depletion luminescence
# [6] = target: Plasmodium falciparum protein kinase 6 (PK6, PF3D7_1337100) (UniProt Q8IDW1); experiment: PfPK6 kinase inhibitors, biochemical, TCAMS library (AID 1159586); details: recombinant PfPK6, Kinase-Glo ATP depletion luminescence
# [7] = target: Protein kinase 7 (PK7), Plasmodium falciparum 3D7 (PF3D7_0213400) (UniProt Q7YTF7); experiment: inhibition of Plasmodium PK7 catalytic activity – biochemical, TCAMS antimalarial set, Kinase-Glo luminescence (AID 1159587); details: recombinant PfPK7, Kinase-Glo ATP depletion luminescence
# [8] = target: Calcium-dependent protein kinase 4 (Plasmodium falciparum (isolate 3D7)) (UniProt Q8IBS5); experiment: PfCDPK4 kinase inhibitors, biochemical, TCAMS library (AID 1159588; cut-off not given, nearly all actives have IC50 up to about 0.91 µM); details: recombinant PfCDPK4, Kinase-Glo ATP depletion luminescence
# Sequence of Calcium-dependent protein kinase 4 (Plasmodium falciparum (isolate 3D7)) (Q8IBS5 whole entry, looked up): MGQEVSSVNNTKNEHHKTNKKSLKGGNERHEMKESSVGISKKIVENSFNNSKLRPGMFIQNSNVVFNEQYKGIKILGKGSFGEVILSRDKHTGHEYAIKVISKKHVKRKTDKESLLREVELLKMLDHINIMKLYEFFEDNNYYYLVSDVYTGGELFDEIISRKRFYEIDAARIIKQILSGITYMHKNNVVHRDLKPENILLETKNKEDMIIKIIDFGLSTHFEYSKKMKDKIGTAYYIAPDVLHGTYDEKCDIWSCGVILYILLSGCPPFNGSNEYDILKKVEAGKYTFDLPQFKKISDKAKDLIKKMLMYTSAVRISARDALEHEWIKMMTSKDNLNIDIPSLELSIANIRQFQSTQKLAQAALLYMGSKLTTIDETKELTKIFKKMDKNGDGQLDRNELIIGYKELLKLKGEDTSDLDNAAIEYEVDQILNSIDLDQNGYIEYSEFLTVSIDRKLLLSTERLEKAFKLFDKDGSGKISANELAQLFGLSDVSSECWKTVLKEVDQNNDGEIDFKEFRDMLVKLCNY
# Sequence of L-lactate dehydrogenase (Plasmodium falciparum (isolate CDC / Honduras)) (Q27743 whole entry, looked up): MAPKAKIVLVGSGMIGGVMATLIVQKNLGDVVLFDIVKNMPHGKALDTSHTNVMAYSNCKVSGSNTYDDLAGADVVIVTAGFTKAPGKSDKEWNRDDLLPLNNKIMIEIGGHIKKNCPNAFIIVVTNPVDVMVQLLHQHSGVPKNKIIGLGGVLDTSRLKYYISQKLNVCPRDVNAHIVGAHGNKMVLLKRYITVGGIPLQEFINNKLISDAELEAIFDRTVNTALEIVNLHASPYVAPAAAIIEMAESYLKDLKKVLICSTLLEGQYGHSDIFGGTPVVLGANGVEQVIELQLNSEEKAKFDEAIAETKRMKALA
# Sequence of Plasmodium falciparum protein kinase 6 (PK6, PF3D7_1337100) (Q8IDW1 1-305): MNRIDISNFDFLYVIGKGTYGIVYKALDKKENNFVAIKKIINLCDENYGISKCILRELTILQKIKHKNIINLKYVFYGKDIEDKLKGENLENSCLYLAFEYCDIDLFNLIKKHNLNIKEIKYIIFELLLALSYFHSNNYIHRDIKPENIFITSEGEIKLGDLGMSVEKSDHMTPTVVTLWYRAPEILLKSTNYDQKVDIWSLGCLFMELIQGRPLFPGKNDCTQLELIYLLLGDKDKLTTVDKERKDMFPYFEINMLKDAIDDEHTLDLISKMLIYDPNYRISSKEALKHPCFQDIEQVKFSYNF
# Sequence of Calcium-dependent protein kinase 1 (Plasmodium falciparum (isolate 3D7)) (P62344 whole entry, looked up): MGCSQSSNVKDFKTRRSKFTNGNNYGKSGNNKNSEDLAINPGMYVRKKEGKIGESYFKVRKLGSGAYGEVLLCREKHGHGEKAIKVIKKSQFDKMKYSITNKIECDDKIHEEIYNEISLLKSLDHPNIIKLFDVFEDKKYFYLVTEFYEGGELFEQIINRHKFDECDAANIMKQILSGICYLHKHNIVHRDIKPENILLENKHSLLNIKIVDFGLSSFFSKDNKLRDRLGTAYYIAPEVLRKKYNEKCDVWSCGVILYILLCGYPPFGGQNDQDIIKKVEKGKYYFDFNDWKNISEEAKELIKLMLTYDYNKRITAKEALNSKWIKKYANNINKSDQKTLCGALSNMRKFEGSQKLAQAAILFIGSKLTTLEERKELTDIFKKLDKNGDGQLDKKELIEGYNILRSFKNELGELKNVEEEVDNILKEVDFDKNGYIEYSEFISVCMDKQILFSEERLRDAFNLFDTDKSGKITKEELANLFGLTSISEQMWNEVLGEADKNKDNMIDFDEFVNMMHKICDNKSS
# Sequence of Protein kinase 7 (PK7), Plasmodium falciparum 3D7 (PF3D7_0213400) (Q7YTF7 1-343): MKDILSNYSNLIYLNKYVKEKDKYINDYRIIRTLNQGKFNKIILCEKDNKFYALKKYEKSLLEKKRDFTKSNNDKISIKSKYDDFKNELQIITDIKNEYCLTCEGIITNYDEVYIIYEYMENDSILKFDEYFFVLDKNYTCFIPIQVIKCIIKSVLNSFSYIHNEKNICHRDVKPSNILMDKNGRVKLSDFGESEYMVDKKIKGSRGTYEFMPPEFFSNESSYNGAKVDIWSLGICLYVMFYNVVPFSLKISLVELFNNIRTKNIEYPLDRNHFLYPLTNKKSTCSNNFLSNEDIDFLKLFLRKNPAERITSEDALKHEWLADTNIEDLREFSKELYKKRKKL
Compound,growth inhibition [1],inhibition [2],inhibition [3],growth inhibition [4],outcome [5],outcome [6],outcome [7],outcome [8]
Fc1ccc2nc(-c3ccc(-c4ccc(CN5CCN(c6ccncc6)CC5)cc4)cc3)[nH]c2c1,101% (active),37%,6%,102% (active),inactive,inactive,inactive,inactive
O=C(N[C@@H](CC1CCCCC1)C(=O)NCCc1ccc(Cl)c(Cl)c1)c1ccc(O)c(-c2ccc(Cl)c(Cl)c2)c1,99% (active),-11%,-2%,100% (active),inactive,inactive,inactive,inactive
CS(=O)(=O)N(c1ccccc1)c1cc(C(=O)N[C@@H](Cc2ccccc2)[C@H](O)CNC2CCCCC2)cc(N2CCCC2=O)c1,97% (active),8%,-3%,100% (active),inactive,inactive,inactive,inactive
COc1ccc(C2c3cc(OC)c(OC)cc3C(=NO)C2C)cc1OC (stereo not given),6%,20%,-2%,90% (active),inactive,inactive,inactive,inactive
Clc1cnc2ccc3c(c2c1CCN1CCC(NCc2cc4c(cn2)OCCO4)CC1)OCCO3,18%,3%,-2%,92% (active),inactive,inactive,inactive,inactive
O=C(/C=C/c1ccc(Cl)c(Cl)c1)NCCCCCN1CCC(NC(=O)Nc2cccc(Cl)c2F)CC1,30%,75% (active),4%,101% (active),inactive,inactive,inactive,inactive
CC(=O)c1c[nH]c2ccc(/C=C/C(=O)NC3CCC(CCN4CCc5ccc(C#N)cc5CC4)CC3)cc12 (stereo not given),98% (active),11%,9%,101% (active),inactive,inactive,inactive,inactive
COc1ccc(-c2cccc(NC(=O)c3cccc(C#N)c3)c2)cc1CNC(C)C,51% (active),22%,0%,101% (active),inactive,inactive,inactive,inactive
O=C(c1ccco1)c1cn(CCOc2ccccc2)c2ccccc12,10%,5%,-4%,98% (active),inactive,inactive,inactive,inactive
Cc1ccc(C(=O)Nc2ccc(C)c(OC3CCN(Cc4ccco4)C3)c2)cc1 (stereo not given),49%,10%,3%,90% (active),inactive,inactive,inactive,inactive
CC(=O)Nc1ccc(OCCCCN(Cc2ccccc2C(F)(F)F)c2ccc(C(F)(F)F)c(C#N)c2)c(Cl)c1,96% (active),14%,-1%,96% (active),inactive,inactive,inactive,inactive
c1ccc(-c2cc(NCCCn3ccnc3)nc(-c3cccnc3)n2)cc1,6%,15%,0%,84% (active),inactive,inactive,inactive,inactive
Cc1ccc(NC(=O)c2ccc3nccnc3c2)cc1OC1CCN(Cc2ccc(F)cc2)CC1,24%,16%,4%,87% (active),inactive,inactive,inactive,inactive
COc1ccc2ccccc2c1CCCCN1CCN(CC(c2ccc(F)cc2)N2CCC2)CC1 (stereo not given),51% (active),51% (active),9%,98% (active),inactive,inactive,inactive,inactive
COc1ccc2nccc([C@@H](O)CN3CCC(NCc4cc5cccnc5[nH]4)CC3)c2n1,0%,7%,-2%,90% (active),inactive,inactive,inactive,inactive
C=CCOc1ccc2ccccc2c1CNCCCCCCNCc1c(OCC=C)ccc2ccccc12,98% (active),99% (active),3%,100% (active),inactive,inactive,inactive,inactive
CCCNCc1ccc(-c2ccc(CN(CCOC)C(=O)Cc3cccnc3)cc2)nc1,13%,10%,-1%,92% (active),inactive,inactive,inactive,inactive
Cc1cc(S(=O)(=O)N2CCCCC(c3ccc(C(F)(F)F)cc3)=N2)c(Cl)cc1Cl,97% (active),17%,0%,97% (active),inactive,inactive,inactive,inactive
CCCCCOc1ccc(C(O)C(CN2CCCCC2)c2ccccc2)cc1 (stereo not given),95% (active),11%,5%,98% (active),inactive,inactive,inactive,inactive
O=C(Nc1ccccc1)N(Cc1ccc(-c2ccc(CNCc3ccc4c(c3)OCO4)cc2)cc1)C1CCN(Cc2ccccc2)CC1,41%,21%,-1%,98% (active),inactive,inactive,inactive,inactive
